Hit rate of the full screen: of about 5,500 compounds, about 2,000 (36%) were called active. Not shown: some 18% with an inconclusive outcome. No stated cut-off is given here; in the data, active means normalized growth mostly below about 0.91 (no sharp cut-off); inconclusive means no clear call, values can overlap the other calls; inactive means mostly above about 0.92. The list shows a part of the results.
Experiment: chemical genetic growth profiling, strain panel (AID 1159580);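 further: tested at 20 µM; growth read once vehicle control cultures reached saturation at 30 °C; 1 = growth at the plate median or of vehicle wells; lower values mean less growth of the strain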
Conditions: growth OD

Measured: normalized growth

COC(=O)COc1ccc(C(C)=O)cc1
inactive: S. cerevisiae deletion strains, locus YAL013W, strain DEP1, active compounds read low 1.01 | S. cerevisiae deletion strains, locus YBR229C, strain ROT2, active compounds read low 0.988 | S. cerevisiae deletion strains, locus YDL101C, strain DUN1, active compounds read low 0.96 | S. cerevisiae deletion strains, locus YDR150W, strain NUM1, active compounds read low 0.977 | S. cerevisiae deletion strains, locus YEL061C, strain CIN8, active compounds read low 1.01 | S. cerevisiae deletion strains, locus YGR078C, strain PAC10, active compounds read low 1 | S. cerevisiae deletion strains, locus YGR229C, strain SMI1, active compounds read low 0.992 | S. cerevisiae deletion strains, locus YHR030C, strain SLT2, active compounds read low 1.02 | S. cerevisiae deletion strains, locus YHR087W, strain rtc3, active compounds read low 1 | S. cerevisiae deletion strains, locus YJR043C, strain POL32, active compounds read low 1.01 | S. cerevisiae deletion strains, locus YJR075W, strain HOC1, active compounds read low 0.984 | S. cerevisiae deletion strains, locus YLR039C, strain RIC1, active compounds read low 0.974 | S. cerevisiae deletion strains, locus YLR058C, strain SHM2 (second series), active compounds read low 1 | S. cerevisiae deletion strains, locus YLR085C, strain ARP6, active compounds read low 1.01 | S. cerevisiae deletion strains, locus YLR262C, strain YPT6, active compounds read low 0.975 | S. cerevisiae deletion strains, locus YML094W, strain GIM5, active compounds read low 0.952 | S. cerevisiae deletion strains, locus YMR219W, strain ESC1, active compounds read low 1.01 | S. cerevisiae deletion strains, locus YMR263W, strain SAP30, active compounds read low 1 | S. cerevisiae deletion strains, locus YNL153C, strain GIM3, active compounds read low 1 | S. cerevisiae deletion strains, locus YNL298W, strain CLA4 (second series), active compounds read low 0.977 | S. cerevisiae deletion strains, locus YNL322C, strain KRE1, active compounds read low 0.991 | S. cerevisiae deletion strains, locus YNR030W, strain Alg12, active compounds read low 0.98 | S. cerevisiae deletion strains, locus YOL006C, strain TOP1, active compounds read low 0.999 | S. cerevisiae deletion strains, locus YPL055C, strain LGE1, active compounds read low 0.992 | S. cerevisiae deletion strains, locus YPL241C, strain CIN2, active compounds read low 1.07 | S. cerevisiae deletion strains, locus YPR135W, strain CTF4, active compounds read low 0.935 | S. cerevisiae strains, strain wild type, active compounds read low 0.99
